Data reported in PubChem BioAssay (Tox21).
Where “and” joins values, the source holds several entries; their conditions need not be identical. Equal entries are not always repeated. Records with an inconclusive call do not appear. Entries that show only a call come without a potency. More than one record can exist for a structure, and the calls need not agree. Calls of active or inactive are those of the source. Calls follow the shape of the dose curve; as a rule, active = well fitted activation curve with a large enough effect in the repeat runs; inconclusive = weak or mixed curves; inactive = flat fitted curve, though single readings scatter.

test: A CellTox Green Cytotoxicity Assay to monitor cytotoxicity in HEK293 cells - 32 hour (AID 1224881); details: CellTox Green fluorescence; series mostly up to 76.8 µM; also: nearly all actives have a fitted effect of over 40% in size
From the text: National Center for Advancing Translational Sciences [NCATS]
NIH Chemical Genomics Center [NCGC]
U.S. Environmental Protection Agency [EPA]
National Institutes of Environmental Health Sciences [NIEHS]
National Toxicology Program [NTP]
Cell-based models are critical for drug discovery. Determining the natural cytotoxic effects resulting from test compounds is an essential research activity. A CellTox Green Cytotoxicity Assay to monitor cytotoxicity in real time of continues cell culture during 40 hours of the compound treatment was used to screen Tox21 10K library compounds in Hek293 cells. CellTox Green Cytotoxicity Assay is a nonlytic, homogeneous, biofluorescent method to measure cytotoxicity in cell culture after experimental manipulation. The assay system uses a proprietary asymmetric cyanine dye that is excluded from viable cells but preferentially stains the dead cell's DNA. […] Viable cells produce no appreciable increases in fluorescence. Therefore, the fluorescence signal produced by the binding interaction with dead cell DNA is proportional to cytotoxicity.
The mixture of Hek293 cell suspension and reagents were dispensed at 600cells/6 ul/well in 1536-well tissue culture treated black solid bottom plates using a Multidrop dispenser. After the assay plates were incubated at a 37 C/5% CO2 incubator for 5 hours, 23 nL of compounds dissolved in DMSO, positive and negative controls was transferred to the assay plate by a pintool work station. The plates were incubated at 37 C for 40 hours. The fluorescence intensity were measured at 0h, 8h, 16h, 24h, 32h and 40h time points using ViewLux plate reader during compound treatment.
Potency is read from the fitted curve at half-maximal effect.

Q: For `O=C1c2c(O)ccc([N+](=O)[O-])c2C(=O)c2c([N+](=O)[O-])ccc(O)c21`, which Potency is on record?
A: inactive

Q: With `COc1cccc(CCc2ccccc2OCC(CN(C)C)OC(=O)CCC(=O)O)c1` (stereo not given) as the compound, how does the Potency read?
A: inactive

Q: Which Potency does the source give for `OCCN1CN(CCO)CN(CCO)C1` here?
A: inactive

Q: For `CCCCCCCC/C=C\CCCCCCCC(=O)N(C)CC(=O)O`, which Potency is on record?
A: 34.7 µM (active)

Q: Which Potency does the source give for `CS(C)(=O)=O` here?
A: 19.5 µM (active)

Q: For `NC(=O)C(=O)N/N=C/c1ccc([N+](=O)[O-])o1`, which Potency is on record?
A: inactive

Q: With `CCc1ccc(O)c(C(C)(C)C)c1` as the compound, how does the Potency read?
A: 38.9 µM (active)

Q: Which Potency does the source give for `CCCCOc1ccc(C(=O)CCN2CCCCC2)cc1` here?
A: 19 µM (active)

Q: For `CC(C)(c1cc(Br)c(OCCO)c(Br)c1)c1cc(Br)c(OCCO)c(Br)c1`, which Potency is on record?
A: inactive

Q: For `CCCCCCCCCCCCCCCCCO`, which cytotoxicity increase is on record?
A: -22.2% [at 15.8 µM] (inactive)

Q: For `CN(C)CCN1CCOCC1`, which Potency is on record?
A: inactive

Q: With `CCCCC(CC)COC(=O)c1ccc(O)cc1` (stereo not given) as the compound, how does the Potency read?
A: 43.5 µM (active) and 21.9 µM (active)

Q: For `CCCCCCOc1cc(C)c(O)c(C)c1C`, which Potency is on record?
A: 44.2 µM (active)

Q: With `CCC(C)c1ccccc1` (stereo not given) as the compound, how does the Potency read?
A: inactive

Q: With `CC(=O)Oc1ccc(C2(c3ccc(OC(C)=O)cc3)Oc3ccccc3NC2=O)cc1` as the compound, how does the Potency read?
A: inactive

Q: Which Potency does the source give for `c1cc(OCC2CO2)cc(OCC2CO2)c1` (stereo not given) here?
A: inactive

Q: With `O=C1OC(=O)c2ccc3c4c(ccc1c24)C(=O)OC3=O` as the compound, how does the Potency read?
A: inactive

Q: Which Potency does the source give for `CC(C)(C)CC(C)(C)c1ccccc1O` here?
A: 43.9 µM (active)

Q: For `CCNc1nc(NC(C)CC)nc(OC)n1` (stereo not given), which Potency is on record?
A: inactive

Q: With `CO[C@H]1C=CO[C@@]2(C)Oc3c(C)c(O)c4c(O)c(cc(O)c4c3C2=O)NC(=O)/C(C)=C\C=C/[C@H](C)[C@H](O)[C@@H](C)[C@@H](O)[C@@H](C)[C@H](OC(C)=O)[C@@H]1C` as the compound, how does the Potency read?
A: inactive

Q: Which Potency does the source give for `C=C(c1ccc(C(=O)O)cc1)c1cc2c(cc1C)C(C)(C)CCC2(C)C` here?
A: 30.9 µM (active) and inactive

Q: With `C/C=C/CO` as the compound, how does the Potency read?
A: inactive

Q: Which Potency does the source give for `CCCCCCCC(OC)OC` here?
A: inactive

Q: For `Cc1cn[nH]c1`, which Potency is on record?
A: inactive

Q: With `OCCCCl` as the compound, how does the Potency read?
A: inactive

Q: Which Potency does the source give for `C[C@]12CC[C@H]3C(=CCc4cc(O)ccc43)[C@@H]1CCC2=O` here?
A: inactive

Q: For `Clc1nc2ccccc2s1`, which Potency is on record?
A: inactive

Q: With `CCC1(c2cnc[nH]2)Cc2ccccc2C1` as the compound, how does the Potency read?
A: inactive

Q: With `C=C(C)C(=O)OCCC[Si](Cl)(Cl)Cl` as the compound, how does the Potency read?
A: inactive

Q: With `CCCCCCCCCCOCC(O)CN` (stereo not given) as the compound, how does the Potency read?
A: 26.8 µM (active)

Q: For `CC(C)=CC1CC(C)CCO1` (stereo not given), which Potency is on record?
A: inactive

Q: Which Potency does the source give for `c1ccc(Nc2cccc3ccccc23)cc1` here?
A: inactive

Q: With `C=CC(C)C#N` (stereo not given) as the compound, how does the Potency read?
A: inactive

Q: Which Potency does the source give for `Oc1c(Br)cc(Br)c2cccnc12` here?
A: inactive

Q: For `COc1cc(C(=O)NS(=O)(=O)c2ccccc2C)ccc1Cc1cn(C)c2ccc(NC(=O)OC3CCCC3)cc12`, which Potency is on record?
A: inactive

Q: Which Potency does the source give for `O=C1OC(=O)c2cccc3cccc1c23` here?
A: inactive

Q: With `C[Si](C)O[Si](C)C` as the compound, how does the Potency read?
A: inactive

Q: For `O=C1c2c(O)ccc(O)c2C(=O)c2c(NCCNCCO)ccc(NCCNCCO)c21`, which Potency is on record?
A: inactive

Q: Which Potency does the source give for `CC=O` here?
A: 51.3 µM (active)

Q: With `CCOC(=O)[C@@](C)(N)Cc1ccc(O)c(O)c1` as the compound, how does the Potency read?
A: inactive
